USP17 inh – inhibitors of human USP17 deubiquitinase; AID 1645855, 2021; purified USP17, Ub-rhodamine cleavage fluorescence, 3 h; Ubiquitin carboxyl-terminal hydrolase 17-like protein 5 (Homo sapiens), A8MUK1; inhibition, % at 50 µM; actives 6.5% (n = 47,000)
Target sequence (A8MUK1 whole entry, looked up): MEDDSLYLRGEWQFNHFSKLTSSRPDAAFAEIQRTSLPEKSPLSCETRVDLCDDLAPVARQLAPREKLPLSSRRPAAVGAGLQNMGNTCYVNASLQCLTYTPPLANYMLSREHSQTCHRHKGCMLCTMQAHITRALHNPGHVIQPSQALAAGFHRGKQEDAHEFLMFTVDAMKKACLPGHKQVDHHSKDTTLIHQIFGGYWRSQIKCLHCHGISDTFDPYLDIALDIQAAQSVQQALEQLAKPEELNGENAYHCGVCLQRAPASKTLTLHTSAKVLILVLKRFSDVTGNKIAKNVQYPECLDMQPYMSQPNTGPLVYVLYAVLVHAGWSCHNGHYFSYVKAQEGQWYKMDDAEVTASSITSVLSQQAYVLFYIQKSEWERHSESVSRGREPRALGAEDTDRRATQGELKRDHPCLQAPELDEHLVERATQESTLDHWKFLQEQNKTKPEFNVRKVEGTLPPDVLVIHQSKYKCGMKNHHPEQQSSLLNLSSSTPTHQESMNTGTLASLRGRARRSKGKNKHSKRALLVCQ
OTUD3 block – inhibitors of human OTUD3 deubiquitinase | OTU domain-containing protein 3 (Homo sapiens), Q5T2D3 | purified OTUD3, Ub-rhodamine fluorescence, 2 h | inhibition, % at 25 µM | actives 0.7% (n = 47,000)
USP28 block – inhibitors of human USP28 deubiquitinase | purified USP28, Ub-rhodamine cleavage fluorescence, 30 min | actives 3% (n = 47,000) | inhibition, % at 25 µM | AID 1645857, 2021
USP30 block – inhibitors of human USP30 deubiquitinase | purified USP30, Ub-rhodamine cleavage fluorescence | inhibition, % at 25 µM | actives 5.3% (n = 47,000)
Numbers stand for hits; - = inactive; . = no result shown. This is a sample that favours compounds with a hit; in the whole collection about 12% have one here. No stated cut-off is given here; in the data, active means inhibition above about 30%; inactive means the rest.

SMILES | USP17 inh | OTUD3 block | USP28 block | USP30 block
Cc1cccc(NC(=O)c2ccc(N3CCCC3)nn2)n1 | - | - | - | -
O=C(N[C@@H]1C[C@@H](Oc2cccc(F)c2)[C@H](O)[C@H]1O)c1cocn1 | - | - | - | -
Cc1oc(-c2[nH]ncc2C(=O)N(C)C)cc1S(=O)(=O)Nc1ccccc1 | - | - | - | 30.3
COc1ccc(/C=C/c2nc(-c3ccc4oc(C)nc4c3)no2)cc1 | . | - | - | -
Cn1cc(S(=O)(=O)N2CCCCCC2)cc1C(=O)Nc1ccc(F)cc1 | 50 | - | - | -
CC(C)NC(=O)C1CCc2nc(N3CCCCC3)ncc2C1 (centres undefined) | - | - | - | -
CC(=O)c1sc(NC(=O)c2cccc(S(=O)(=O)Nc3ccccc3F)c2)nc1-c1ccccc1 | 32 | - | - | -
COc1ccc(Sc2nnc(C)c3nnn(Cc4ccc(F)cc4)c23)cc1 | 32 | - | - | -
c1ccc2c(-c3nc(C4CC4)no3)nnc(NC3CCCCC3)c2c1 | - | - | - | 33
COc1cccc(N2C(=O)CN(S(C)(=O)=O)CC2(C)C(=O)NC2CCCCC2)c1 (centres undefined) | - | - | - | -
C=C1CCC[C@]2(C)C[C@H]3OC(=O)C(CN(C)Cc4ccccc4)[C@H]3CC12 (some centres undefined) | - | - | - | 30
CC1CCN(c2nc(-c3ccc(Cl)cc3)nc3ccccc23)CC1 | - | - | - | -
COc1ccc(NC(=O)Cn2cc(OC)c(=O)cc2CSc2ccc(C)cc2)cc1 | - | - | - | -
CN(C)c1ncc(-c2cc(C(=O)N3CCCC3)n(CC3CC3)c2)cn1 | - | - | - | -
CNc1nc(C2CCCN2C(=O)c2ccccc2)nc2c1CN(C(C)=O)CC2 (centres undefined) | - | - | - | -
COc1ccc(C2c3[nH]c4ccccc4c3C[C@@H]3C(=O)N(CCC4=CCCCC4)CC(=O)N23)cc1 (some centres undefined) | - | - | - | -
CCCCNc1nc2c(-c3ccccc3)nnn2c2ccccc12 | 68 | - | - | -
COc1ccc2[nH]c3c(NCCc4ccccc4OC)ncnc3c2c1 | 33.7 | - | - | -
C[C@H]1C(=O)c2c(O)cc(O)cc2O[C@@H]1c1ccc(O)cc1 | - | - | - | -
Cc1cccc(Cn2cnc3c(nnn3Cc3ccccc3F)c2=O)c1 | - | - | 30 | -
O=C(NC(c1ccccc1)C1CC1)C1CCCCC1 (centres undefined) | - | - | - | -
O=C(Nc1cnc2ccccc2c1)N1CCCCCC1 | - | - | - | -
COc1ccc(C(=O)NCCS(=O)(=O)N2CCN(c3ccccc3)CC2)cc1 | 40 | - | - | -
COc1cccc(NC(=O)Nc2ccc(NC(C)=O)cc2)c1 | - | - | 51 | -
COc1ccccc1NC(=O)C1=C(C)Nc2nc(-c3ccc(N(C)C)cc3)nn2C1c1ccncc1 (centres undefined) | 40 | - | - | 30
SMILES | USP17 inh | OTUD3 block | USP28 block | USP30 block
Cc1ccc2[nH]c(=O)c(-c3noc(-c4ccc([N+](=O)[O-])cc4)n3)cc2c1 | 48 | - | - | 42
COc1ccccc1NC(=O)Nc1ccc(NC(=O)c2ccccc2O)cc1 | 31 | - | - | 59
Cc1nn(-c2nc3ccccc3o2)c2c1C(c1cccc(F)c1F)CC(=O)N2 (centres undefined) | - | - | - | 31.8
Cc1ccc(F)cc1NC(=O)c1ccccc1Cc1ccccc1 | - | - | - | -
Cc1cc(N2CCOCC2)nc2ccc(NC(=O)CCC(=O)Nc3ccc(F)cc3)cc12 | 60 | - | - | 39
CCOc1ccccc1NC(=O)c1cnc(N2CCN(CC)CC2)nc1C | - | - | - | -
CC(=O)O[C@@H]1[C@H]2[C@H](C)[C@H](O)CC[C@]2(C)C2C(=O)[C@@H](O)[C@H]3/C(=C(\CCC=C(C)C)C(=O)O)[C@@H](OC(C)=O)C[C@]3(C)[C@@]2(C)[C@H]1O (some centres undefined) | - | - | - | -
O=C(COc1ccc(F)cc1)Nc1noc(-c2ccccc2)n1 | 62.5 | - | 44.1 | 73.6
CC(O)CN1CCn2c(nc3cc(C(=O)NC4CCCCC4)ccc32)C1 (centres undefined) | - | - | - | -
O=C(Nc1ccccc1C(=O)NC1CCSC1)c1ccc([N+](=O)[O-])cc1 (centres undefined) | 46 | - | - | 45
CC(=O)O[C@@H](C/C=C(\C)C(=O)O)[C@@H](C)[C@H]1C[C@H](OC(C)=O)[C@@]2(C)C3=CC[C@H]4C(C)(C)[C@H](OC(C)=O)CC[C@]4(C)C3=CC[C@]12C | 100 | 92 | 100 | 101
CCCn1c(=O)[nH]c2nc(N3CCCCC3)sc2c1=O | 33 | - | - | -
CC(C)N1CCN(c2nnc(-c3nc(C4CC4)no3)c3ccccc23)CC1 | - | - | - | -
Cc1ccc(C(=O)c2cn(CC(=O)Nc3ccccc3C)c3ccc(C)cc3c2=O)cc1 | 40 | - | - | -
COc1ccc(-c2c(C(=O)O)sc3c2NC(=O)CC3c2ccccc2)cc1 (centres undefined) | - | - | - | -
Cc1ccc(S(=O)(=O)N2C[C@H]3N(C)C(=O)c4ccccc4C(=O)[C@@]3(C)C2)cc1 | - | - | - | -
Cn1c(-c2c(-c3ccccc3)n[nH]c2-c2ccccc2Cl)nc2ccccc21 | - | - | 38.3 | -
COc1ccccc1NC(=O)Cn1c(=O)n(C2CC2)c(=O)c2nscc21 | - | - | - | -
CC(=O)c1ccc(NC(=O)COc2coc(CN3CCc4ccccc4C3)cc2=O)cc1 | 46 | - | - | -
O=C(Nc1ccc(S(=O)(=O)N2CCCCC2)cc1)c1ccccn1 | 75 | - | . | .
O=C(Nc1ccc(N2CCN(Cc3ccccc3)C2=O)nc1)C1CCC1 | - | - | - | -
COc1ccc(NC(=O)Cn2cc(C(=O)c3ccccc3)c(=O)c3cc(Cl)ccc32)cc1OC | - | - | - | -
Cc1ccc(C(=O)Nc2nc3n(n2)C(c2ccccc2)CC(=O)N3)cc1 (centres undefined) | 70.8 | - | - | -
O=C(c1cccc2ncccc12)N1CCCC(c2ccc3cn[nH]c3n2)C1 (centres undefined) | - | - | - | -
O=C(NC(Cc1ccccc1)c1nc2ccccc2[nH]1)c1ccccc1-c1ccccc1 (centres undefined) | 40.4 | - | - | -
SMILES | USP17 inh | OTUD3 block | USP28 block | USP30 block
O=C(NCc1ccco1)c1ccc(Cn2c(=O)c3sccc3n(Cc3cc(=O)n4ccccc4n3)c2=O)cc1 | 70 | - | 50 | 40
COc1ccccc1CN(C(=O)c1ccco1)C(C(=O)NC1CCCC1)c1ccc(Cl)cc1 (centres undefined) | - | - | - | 48.2
Cc1ccccc1CNC(=O)c1cccc(-c2cnc(N3CCCC3)nc2)c1 | - | - | - | 32
O=C(CCCc1c[nH]c2ccccc12)N1CCN(S(=O)(=O)c2ccc(F)cc2)CC1 | - | - | - | 41
O=C1N(Cc2ccccn2)C(=O)C2(Cc3ccccc3)CCN(Cc3ccccn3)CCN12 (centres undefined) | - | - | - | -
COc1cccc(NC(=O)NC2CCN(c3ccccc3)C2=O)c1 (centres undefined) | - | - | - | -
CCC(C)NC(=O)Cn1c(=O)n(-c2ccccc2)c(=O)c2ccc(C(=O)NCc3ccco3)cc21 (centres undefined) | - | 32 | 39 | 73
CCOc1ccc(-c2cc3nc(C4CCN(C(=O)OC(C)(C)C)CC4)c(C(=O)Nc4cc(F)ccc4F)cn3n2)cc1 | 46 | 31 | - | -

Source: PubChem (Buhrlage Lab, Dana-Farber Cancer Institute and Novartis Institutes for BioMedical Research (Cambridge, Mass))
